Measurements reported in PubChem BioAssay (NCI).
This is part of a sample that, as a whole, favours compounds with a hit. Of some 83,000 tested, about 20% had one in any assay.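 Step 1: grow cells in 96-well plates. Step 2: add test compound at a single concentration. Step 3: incubate 48 h. Step 4: record percent growth.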 Values without a mark were called inactive. Active and inactive are the calls of the source.

What follows are compounds tested on PC-3 prostate (assay: NCI-60 one-dose screen, 48 h (100 = growth as untreated, 0 = no growth, -100 = all killed)). Settings: 10 µM unless noted.
Protocol: Growth inhibition of the PC-3 human tumor cell line is measured as a screen for anti-cancer activity. Cells are grown in 96 well plates and exposed to the test compound for 48 hours. Compounds are tested at a single concentration, which is 10^-5 M for most compounds. The reported endpoint is percent growth (GI% or GIPRCNT), where numbers from 0 - 100% represent growth inhibition, and numbers from -100% - 0 represent cell death. For example, a value of 40 represents 60% growth inhibition. A value of 0 means no net growth occurred over the course of the experiment. A value of -40 indicates 40% of cells at the beginning of the experiment died by the end of the experiment. A value of -100 means all cells are dead at the end of the experiment.
NCI-60 Human Tumor Cell Lines Screen was performed using the standard one-dose NCI protocol, which is described in more detail at https://dtp.cancer.gov/discovery_development/nci-60/default.htm.
Compounds with GIPRCNT values below 10 were considered active. Activity score was based on GIPRCNT using the following formula: […]
Score is 0 for GIPRCNT values of 100 or above, 50 for GIPRCNT values of 0, and 100 for GIPRCNT values of -100.
With `c1cncc(-c2cn3nc(-c4c[nH]c5ccccc45)sc3n2)c1` the growth was 48.7%. With `CC(=O)Nc1ccc(NC(=O)Nc2cccc(-c3nc(-c4ccc(NC(=O)c5cccs5)cc4Cl)no3)c2)cc1C(F)(F)F` the growth was -64.5% (active). For `CCOP(=O)(OCC)OC[C@]12CCC(C)(C)C[C@H]1C1=CC[C@@H]3[C@@]4(C)C/C(=C\c5cccnc5)[C@H](OP(=O)(OCC)OCC)C(C)(C)[C@@H]4CC[C@@]3(C)[C@]1(C)CC2`, the growth was 15.6%. `COc1cc2c3c(n(CCCN4CCCCC4)c(=O)c2cc1OC)-c1cc2c(cc1C3=O)OCO2` was tested, and the growth was -87% (active). `O=C(COc1ccc(/C=C2\SC(=O)NC2=O)cc1)Nc1ccc(C(=O)/C=C/c2cc3ccccc3nc2Cl)cc1` was tested, and the growth was 65.6%. `COc1ccc(Oc2ccc(C3CC(c4cc(OC)c(OC)c(OC)c4)=NN3C(C)=O)cc2)cc1` (stereo not given) was tested, and the growth was 18.3%. `C=C1C(=O)O[C@@H]2C[C@@H](C)CCC(=O)[C@](C)(OC(C)=O)C[C@H](OC(=O)/C(C)=C\C)[C@@H]12` gave a growth of 79.1%. For `CCc1ccc(NC(=O)N[C@@H](Cc2cccc(C)c2)C(=O)N[C@@H]2C(=O)N3CCC[C@H]3C(=O)N3CCCC[C@H]3C(=O)N[C@@H](CO)C(=O)N3C[C@H](C)C[C@H]3C(=O)O[C@H]2C)c(F)c1`, the growth was 17.8%. `Oc1ccc(CSc2nnc(-c3ccncc3)o2)c2cccnc12` showed a growth of 12.7%. In the case of `O=C(O)c1ccc(-n2cc(CNc3ccc(Cl)cc3)c(-c3ccc(F)cc3)n2)cc1`, the growth is reported as 89%. For `CCN1C(=O)N(CC)C2SC(N/N=C/c3ccc(OC)cc3)=NC21` (stereo not given), the growth was 28.9%. Compound `COc1cc(/C=N/n2cnc3oc(-c4ccccc4)cc3c2=N)cc(CN2CCN(C)CC2)c1O` has a growth of 77.7%. For `C=CCn1c(SCC(=O)Nc2cccc(C(=O)/C=C/c3ccc(Br)cc3)c2)nc2ccccc2c1=O`, the growth was 79.4%. `CN(c1ccc(Cl)cc1)S(=O)(=O)c1ccc(-c2cnc(C3CC3)o2)cc1` gave a growth of 22.3%. `CCC(CC)n1c(=O)c(SC2=NC3C(NN2)N(CC)C(=O)N3CC)c(C(=O)O)c2ccccc21` (stereo not given) gave a growth of 23.9%. Compound `C#CCOc1ccc(C(Nc2cc(Cl)ccc2Cl)c2nnnn2C2CCCCC2)cc1` (stereo not given) has a growth of 76.9%. Work on `CC(C)C[C@H]1C(=O)O[C@H](C(C)C)C(=O)N(C)[C@@H](C(C)C)C(=O)O[C@H](C(C)C)C(=O)N(C)[C@@H](C(C)C)C(=O)O[C@H](C(C)C)C(=O)N1C` yielded a growth of 14.5%. Work on `COC(=O)c1c(C(=O)OC)c2n(CC(=O)Nc3cccc4cccnc34)c3ccccc3n2c1C(=O)c1ccc(C)cc1` yielded a growth of 82.5%. In the case of `CC1(C)CC[C@]2(C(=O)O)CC[C@]3(C)C(=CCC4[C@@]5(C)C[C@@H](O)[C@@H]6OC(c7ccccc7O)OC[C@@]6(C)C5CC[C@]43C)C2C1` (stereo not given in full), the growth is reported as 62.9%. With `O=C(NNc1nc2cc(F)cc(F)c2n2cccc12)c1ccncn1` the growth was 33.6%. `C=C(C)[C@@H]1CC[C@]2(COS(C)(=O)=O)CC[C@]3(C)[C@H](CC[C@@H]4[C@@]5(C)CCCNC(C)(C)[C@@H]5CC[C@]43C)[C@@H]12` gave a growth of 67.7%. With `NS(=O)(=O)c1ccc(-n2cc(CC=O)nn2)cc1` the growth was 100%. In the case of `Clc1ccccc1/C=C/c1nn2c(-c3ccncc3)nnc2s1`, the growth is reported as 97.2%. In the case of `N#Cc1ccc(S(=O)(=O)Nc2ccc(-c3cnc(N)[nH]3)cc2)cc1`, the growth is reported as 99%. For `Cc1ccc(-c2nnc3sc(C4=Cc5ccccc5OC=C4)nn23)cc1`, the growth was 96.7%. `Nc1nc(-c2cccc([N+](=O)[O-])c2)c(N=Nc2ccccc2[N+](=O)[O-])s1` showed a growth of 46.4%. With `O=C1C[C@@H](c2ccccc2)Oc2c(Cc3ccccc3O)c(O)c(Cc3cc(Cc4cc(Cc5ccccc5O)ccc4O)ccc3O)c(O)c21` the growth was 89.1%. With `CN1CCN(c2ccc(NC(=O)Nc3ccc4c(ccn4-c4cccc(C(N)=O)n4)c3)cc2C(F)(F)F)CC1` the growth was 50.9%. `COc1ccc(Cn2cc3c(c2-c2cc(OC)c(OC)c(OC)c2)CCCc2cnoc2-3)cc1N` gave a growth of 35.5%. Compound `O=C(/C=C/c1cn(-c2ccccc2)nc1-c1ccc(Cl)cc1)c1cc2ccccc2oc1=O` has a growth of 53.3%. In the case of `CCCCCCNC(=O)Oc1ccc(/C(=C(/C)c2ccccc2)c2ccc(OCCN(C)C)cc2)cc1`, the growth is reported as 70.6%. In the case of `COc1ccc(NC(=O)[C@H](C)N)cc1C(=O)Nc1cccc(-c2cc(=O)c3c(OC)c(OC)c(OC)cc3o2)c1`, the growth is reported as 71.6%. Compound `CCOC(=O)c1nn(-c2ccccc2)c(=O)c2c(N)c(C#N)c(-c3cccs3)cc12` has a growth of 79.9%. `C=CCn1c(SCC(=O)Nc2cccc(C(=O)/C=C/c3ccccc3Cl)c2)nc2ccccc2c1=O` gave a growth of 82.8%. `Cc1ccc(NC(=O)c2ccc(CN3CCN(C)CC3)c(C(F)(F)F)c2)cc1Oc1ccc(-c2[nH]nc3ncnc(N)c23)cc1` was tested, and the growth was 78.7%. Compound `CC(C)C(=O)Nc1ccc(-c2nc(-c3cccc(O)c3)c(-c3ccnc(Br)c3)[nH]2)cc1` has a growth of 29.7%. For `CCC(C)[C@H]1OC(=O)[C@H](C(C)C)N(C)C(=O)[C@@H](C(C)C)OC(=O)[C@H](C(C)C)N(C)C(=O)[C@@H](C(C)CC)OC(=O)[C@H](C(C)C)N(C)C1=O` (stereo not given in full), the growth was 12.1%. In the case of `O=C1CSC(=O)N1Cc1cc2ccccc2nc1Cl`, the growth is reported as 96.8%. With `COc1ccc(C(=O)c2c(N)c(C#N)cn2-c2cccc(OC)c2)cc1` the growth was 33.9%. For `C#C[C@]1(O)CC[C@H]2[C@@H]3CC=C4c5sc(C6CC6)nc5CC[C@]4(C)[C@H]3CC[C@@]21C`, the growth was 67.2%.
